PubChem BioAssay AID2216 (Broad Institute, 2009)
The whole screen tested about 300,000 compounds, of which about 3,300 (1.1%) were called active. Inconclusive results (about 6%) are left out. The sample holds actives, similar compounds and a random draw of the others, so the mix is not that of the screen.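 Rule for the calls: active = more than half of the replicate wells show a fall in the fluorescence ratio signal beyond about 16% (limit read from the data, passing the limit was not always enough); inconclusive = exactly half of the replicate wells pass the set limit; inactive = fewer than half of replicates pass the limit.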

Tested on: Ran GTPase (GTP-bound) - importin-beta complex
Experiment: inhibitors of RanGTP-importin-beta interaction, primary screen, biochemical, FRET, CFP-Ran, YFP-importin-beta, homogeneous (AID 2216);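 note: 0% = DMSO wells and 100% = Ran loaded with GDP instead of GTP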
Settings: cell-free CFP-Ran/YFP-importin-beta FRET ratio; active compounds read high; concentration not given here

Q: For Nc1nonc1-c1nc2ccccc2n1Cc1ccc(F)cc1, which inhibition is on record?
A: 3.99% (inactive)

Q: How did the inhibition turn out when Cc1cc(=O)[nH]c(SCc2ccc(Cl)cc2)n1 was run?
A: 2.35% (inactive)

Q: CC1CC(C)CN(S(=O)(=O)c2cccc3nonc23)C1 (stereo unspecified) was tested. Which inhibition did it give?
A: 2.14% (inactive)

Q: How did the inhibition turn out when Cc1cc(C)c(C)c(S(=O)(=O)N2CCN(C(=O)c3ccc4c(=O)n5c(nc4c3)CCC5)CC2)c1C was run?
A: 0.31% (inactive)

Q: CC(=O)c1ccc(S(=O)(=O)N2CCN(c3nc4c(C)c(C)ccc4cc3C#N)CC2)cc1 was tested. Which inhibition did it give?
A: 6.35% (inactive)

Q: With CCOc1ccc(-c2cc(C(=O)N/N=C/c3ccc(O)cc3)c3ccccc3n2)cc1 as the compound, how does the inhibition read?
A: 2.59% (inactive)

Q: For Cn1cncc1COC(=O)c1ccc(Cl)cc1, which inhibition is on record?
A: 0.688% (inactive)

Q: With CCCCN(C1CCS(=O)(=O)C1)S(=O)(=O)c1ccc(C(C)C)cc1 (stereo unspecified) as the compound, how does the inhibition read?
A: 0.359% (inactive)

Q: How did the inhibition turn out when C/C(=N\NC(=O)CC(C)C)c1c(C(F)(F)F)[nH]n(-c2nc3ccccc3s2)c1=O was run?
A: 4.64% (inactive)

Q: With CCCCN(CCCC)CC(O)Cn1c2ccccc2c(=O)c2ccccc21 (stereo unspecified) as the compound, how does the inhibition read?
A: 114% (active)

Q: For CCOC(=O)c1oc2c(CN3CCN(CCO)CC3)c(O)c(CC)cc2c(=O)c1-c1nc2ccccc2s1, which inhibition is on record?
A: 16.5% (active)

Q: How did the inhibition turn out when COCCN1C(=O)N[C@@H](CCc2ccccc2)[C@H](C(C)=O)[C@H]1C was run?
A: -2.31% (inactive)

Q: CCCOc1ccc(Cn2ccnc2)cc1[N+](=O)[O-] was tested. Which inhibition did it give?
A: 22.9% (active)

Q: Which inhibition does the source give for COc1ccc2[nH]cc(/C=C(/C#N)S(=O)(=O)c3ccccc3)c2c1 here?
A: -20.9% (inactive)

Q: Which inhibition does the source give for Cc1cccc(NC(=O)c2ccc(S(=O)(=O)N(C)CC3CCCO3)cc2)c1C (stereo unspecified) here?
A: -0.172% (inactive)

Q: How did the inhibition turn out when Cc1ccsc1C1C(C#N)=C(N)OC2=C1C(=O)CC(C)(C)C2 (stereo unspecified) was run?
A: -0.947% (inactive)

Q: For CC(OC(=O)c1ccc(-n2cnnn2)cc1)C(=O)NCc1ccccc1 (stereo unspecified), which inhibition is on record?
A: 3.57% (inactive)

Q: How did the inhibition turn out when CCOc1ccc(C(=O)NCCCN2CCCC2=O)cc1 was run?
A: 3% (inactive)

Q: Which inhibition does the source give for COc1ccc(CCNC(=O)c2ccccc2OCc2ccccc2)cc1 here?
A: 2.59% (inactive)

Q: For CCOc1ccc(N=Cc2c(O)n(-c3cccc(C)n3)c(=O)c3ccccc23)cc1, which inhibition is on record?
A: 22.9% (active)

Q: Cc1ccc(-c2cc(=O)[nH]c(NCc3ccccc3)n2)cc1 was tested. Which inhibition did it give?
A: 4.99% (inactive)

Q: O=C(NCc1ccco1)c1cccn2c(=O)c3c4c(sc3nc12)CCCC4 was tested. Which inhibition did it give?
A: -9.38% (inactive)

Q: With O=C(CCCCO)c1ccc(O)c(Cl)c1 as the compound, how does the inhibition read?
A: -9.87% (inactive)

Q: COc1cnn(-c2ccc([N+](=O)[O-])cc2)c(=O)c1Cl was tested. Which inhibition did it give?
A: 9.19% (inactive)

Q: How did the inhibition turn out when Cc1cc(O)c(Sc2ccccc2)c(=O)o1 was run?
A: -1.75% (inactive)

Q: COc1ccc(C(=O)NCC(c2ccco2)N2CCc3ccccc32)cc1OC (stereo unspecified) was tested. Which inhibition did it give?
A: -0.364% (inactive)

Q: Which inhibition does the source give for O=C(/C(=C/c1cccc(Cl)c1)c1nc2ccccc2[nH]1)c1ccccc1 here?
A: 2.15% (inactive)

Q: Which inhibition does the source give for COc1cccc(COC(=O)C2CCN(S(=O)(=O)c3cccs3)CC2)c1OC here?
A: 8.84% (inactive)

Q: How did the inhibition turn out when COc1cccc(C(=O)NNC(=O)c2cccc(F)c2)c1 was run?
A: -3.67% (inactive)

Q: O=C(NCc1ccc(Cl)cc1)C(=O)NCC1CCCN1S(=O)(=O)c1cccs1 (stereo unspecified) was tested. Which inhibition did it give?
A: -0.323% (inactive)

Q: CCN(CC(=O)Nc1c(F)cccc1F)C(=O)CN1c2cccc3cccc(c23)S1(=O)=O was tested. Which inhibition did it give?
A: -0.907% (inactive)

Q: How did the inhibition turn out when N=c1oc2ccccc2cc1C(=O)NCc1ccccc1 was run?
A: 2.48% (inactive)

Q: With O=C(/C=C/c1ccc([N+](=O)[O-])o1)NNC(=O)c1ccc(F)cc1 as the compound, how does the inhibition read?
A: -0.948% (inactive)

Q: How did the inhibition turn out when COc1cc(C(=O)N(C)Cc2cccc(OC)c2OC)ccc1OCC(=O)Nc1cccc(C(F)(F)F)c1 was run?
A: -1% (inactive)

Q: With O=C(Cc1ccc(S(=O)(=O)N2CCOCC2)s1)NCCOc1ccccc1F as the compound, how does the inhibition read?
A: 0.747% (inactive)

Q: CCCc1nnc(NC(=O)c2cccs2)s1 was tested. Which inhibition did it give?
A: -123% (inactive)

Q: CCOC(=O)c1c(C)oc2cc(Sc3ccccc3)c(O)c(O)c12 was tested. Which inhibition did it give?
A: -4.55% (inactive)

Q: COc1ccc(Nc2nc(NCc3ccco3)nc(N/N=C/c3ccccc3Cl)n2)cc1 was tested. Which inhibition did it give?
A: -0.0694% (inactive)

Q: N#CC1=C(N)C(C#N)(C#N)[C@H](c2ccsc2)[C@H]2COCC=C12 was tested. Which inhibition did it give?
A: -27% (inactive)

Q: Which inhibition does the source give for CC(=O)c1c(C)[nH]c(C(=O)COC(=O)CCOc2ccc(C)cc2)c1C here?
A: 6.12% (inactive)

Q: For Cc1ccccc1N/N=C/c1ccc(N2CCOCC2)cc1, which inhibition is on record?
A: 1.62% (inactive)

Q: For CCOC(=O)c1c(NC(=S)Nc2ccccc2C)sc2c1CCC2, which inhibition is on record?
A: -2.16% (inactive)

Q: For CCN(CC)CCn1c(N)c(S(=O)(=O)c2ccccc2)c2nc3ccccc3nc21, which inhibition is on record?
A: 0.032% (inactive)

Q: CN1OC(COC(=O)c2ccc(Cl)cc2)CC1c1ccccc1 (stereo unspecified) was tested. Which inhibition did it give?
A: 2.75% (inactive)

Q: Which inhibition does the source give for CCc1nnc(NS(=O)(=O)c2ccc(NC(=O)c3cccc(OC(F)(F)C(F)F)c3)cc2)s1 here?
A: -0.123% (inactive)

Q: With O=C(COC(=O)c1cnccn1)Nc1ccc(Cl)cc1C(F)(F)F as the compound, how does the inhibition read?
A: 1.07% (inactive)

Q: For CCOC(=O)c1ccc2c(c1)nc(C)n2CC, which inhibition is on record?
A: -1.9% (inactive)

Q: Which inhibition does the source give for CCCC[C@@H]1CN=C(N)N1CCCC here?
A: 5.62% (inactive)

Q: With CCCc1cc(=O)oc2c(C)c(OCC(=O)N3CCC(C(=O)O)CC3)ccc12 as the compound, how does the inhibition read?
A: 0.461% (inactive)

Q: With CCCc1cc(=O)oc2c(C)c(OC(C)C(=O)NCC(O)c3ccccc3)ccc12 (stereo unspecified) as the compound, how does the inhibition read?
A: 1.81% (inactive)

Q: C=CCNC(=S)N1CCc2[nH]c3ccccc3c2C1 was tested. Which inhibition did it give?
A: 3.44% (inactive)

Q: For COc1ccc(NC(=O)CN(C)C(=O)Cc2coc3cc(C)c(C)cc23)cc1, which inhibition is on record?
A: 0.0585% (inactive)

Q: How did the inhibition turn out when CCOc1ccc(CCNC(=O)COC(=O)c2c(OC)cccc2OC)cc1OCC was run?
A: 1.08% (inactive)

Q: COc1ccc(S(=O)(=O)NCCCc2ccccc2)cc1 was tested. Which inhibition did it give?
A: -4.52% (inactive)

Q: Which inhibition does the source give for COc1ccccc1CCNS(=O)(=O)c1cc2c3c(c1)C(C)C(=O)N3CCC2 (stereo unspecified) here?
A: 4.16% (inactive)

Q: With O=C(COC(=O)Cn1[nH]c(=O)c2ccccc2c1=O)Nc1c(Cl)cccc1C(F)(F)F as the compound, how does the inhibition read?
A: 0.554% (inactive)

Q: How did the inhibition turn out when CCCCN1C(=O)/C(=C2/Sc3ccc(Cl)cc3N2CC)SC1=S was run?
A: 0.428% (inactive)

Q: Which inhibition does the source give for Cc1cc(C)c(OCC(=O)N/N=C/c2ccco2)c(C)c1 here?
A: -4.28% (inactive)

Q: How did the inhibition turn out when CCOC(=O)C1=C(O)/C(=C/c2ccc(OCC(=O)Nc3ccc(C)cc3)cc2)N=C1C was run?
A: 70.2% (active)

Q: Which inhibition does the source give for CCN1CCN(C2CCCCC2NS(=O)(=O)c2ccc(Cl)cc2)CC1 (stereo unspecified) here?
A: 1.58% (inactive)

Q: How did the inhibition turn out when COc1cccc(COC(=O)C2CCN(S(=O)(=O)c3ccc(Cl)cc3)CC2)c1OC was run?
A: 3.92% (inactive)

Q: With COc1ccc(Cl)cc1NC(=O)CN(C)C(=O)c1cc2ccccc2cc1OC as the compound, how does the inhibition read?
A: 1.71% (inactive)

Q: CCOC(=O)c1cccc(NC(=O)CN2C(=O)C3CC=CCC3C2=O)c1 (stereo unspecified) was tested. Which inhibition did it give?
A: 3.31% (inactive)

Q: For O=C(CNC(=O)C12CC3CC(CC(C3)C1)C2)OCC(=O)N1CCCCC1, which inhibition is on record?
A: 9.25% (inactive)

Q: With COC(=O)c1ccc2c(C(C)(C)O)c(C(C)(C)O)[nH]c2c1 as the compound, how does the inhibition read?
A: 35.4% (active)

Q: With Cc1cc(Cl)c2oc(C(=O)N(C)C(C)c3ccccn3)c(C)c2c1 (stereo unspecified) as the compound, how does the inhibition read?
A: 1.52% (inactive)

Q: How did the inhibition turn out when O=C(Cc1ccc(-n2c(=O)[nH]c3ccccc3c2=O)cc1)N1CCN(c2cccc(Cl)c2)CC1 was run?
A: 2.52% (inactive)

Q: With CC(C)CN(C(=O)COC(=O)c1ccc(Cl)c(N)c1)c1c(N)n(Cc2ccccc2)c(=O)[nH]c1=O as the compound, how does the inhibition read?
A: 3.15% (inactive)

Q: Which inhibition does the source give for COc1ccc(C(CNC(=O)c2cccc(S(=O)(=O)Nc3ccccc3Cl)c2)N2CCOCC2)cc1 (stereo unspecified) here?
A: 10.7% (inactive)

Q: For CCOC(=O)c1cc2cc3ccccc3cc2oc1=O, which inhibition is on record?
A: 3.3% (inactive)

Q: COC(=O)C1=CN(Cc2ccc(OC)cc2)C=C(C(=O)OC)C1c1ccc(O)c(OC)c1 was tested. Which inhibition did it give?
A: 18.3% (active)

Q: CCCCn1c(N)c(N(CC(C)C)C(=O)c2cccc(S(=O)(=O)N3CCN(C(C)=O)CC3)c2)c(=O)[nH]c1=O was tested. Which inhibition did it give?
A: 6.15% (inactive)

Q: For O=C(COc1cccc2c1CCNC2=O)NC1CCCCC1, which inhibition is on record?
A: -2.21% (inactive)

Q: Which inhibition does the source give for O=C(NC1CCCCC1)c1ccc(-c2ccc(Cl)cc2)o1 here?
A: 8.43% (inactive)

Q: With CCOC(=O)/C(C#N)=C/c1ccc(OCC(=O)Nc2ccccc2)c(OC)c1 as the compound, how does the inhibition read?
A: 1.23% (inactive)

Q: CCCNC(=O)c1onc(CSc2ccc(F)cc2)c1C(=O)NC(C)C was tested. Which inhibition did it give?
A: -1.02% (inactive)

Q: Which inhibition does the source give for Cn1cnnc1SCc1nnc(-c2ccccc2Br)o1 here?
A: 2.51% (inactive)

Q: Which inhibition does the source give for Cc1ccc(C(=O)NCCN2CCOCC2)cc1C here?
A: -1.81% (inactive)

Q: COc1cccc(NC(C)=[N+](C)CCNS(=O)(=O)c2ccc(Cl)cc2)c1 was tested. Which inhibition did it give?
A: -6.06% (inactive)

Q: With CCOC(=O)c1cc2c(ccn2C)n1CC(=O)N1CCC(C)CC1 as the compound, how does the inhibition read?
A: 24.7% (active)

Q: Cc1cccc(C2c3[nH]c4ccccc4c3CCN2C(=O)c2cc(-c3cccn3C)n[nH]2)n1 (stereo unspecified) was tested. Which inhibition did it give?
A: 21.1% (active)

Q: Cc1cc(C)c2nc(-c3ccco3)cc(C(=O)O)c2c1 was tested. Which inhibition did it give?
A: -1.33% (inactive)

Q: For CCOC(=O)/C(C#N)=C/c1ccc(N2CCN(Cc3ccccc3)CC2)cc1, which inhibition is on record?
A: 72.8% (active)

Q: For C=CCOc1cccc(C2C(C(=O)c3ccc(C)o3)=C(O)C(=O)N2c2nnc(C)s2)c1 (stereo unspecified), which inhibition is on record?
A: -5.03% (inactive)

Q: O=C1C=C(c2ccccc2)CCC1 was tested. Which inhibition did it give?
A: 3.08% (inactive)

Q: Which inhibition does the source give for Cc1cccn2c(=O)c3cc(C#N)c(=O)n(CCCN4CCOCC4)c3nc12 here?
A: 117% (active)

Q: How did the inhibition turn out when Cn1c(-c2ccc(C(=O)c3ccccc3)s2)nc2ccccc21 was run?
A: 21.5% (active)

Q: Which inhibition does the source give for CCCC(=O)Nc1ccc(C(=O)N/N=C/c2ccc[nH]2)cc1 here?
A: 2.49% (inactive)

Q: Cc1cc(NCc2ccco2)n2c(nc3ccccc32)c1C#N was tested. Which inhibition did it give?
A: 102% (active)

Q: How did the inhibition turn out when COC(=O)Cc1cc(=O)oc2c(C)c(O)ccc12 was run?
A: 60.4% (active)

Q: How did the inhibition turn out when CCC(=O)Nc1c(S(=O)(=O)c2ccccc2)c2nc3ccccc3nc2n1Cc1ccccc1 was run?
A: 22.2% (active)

Q: O=C(CSc1nc(=O)n2ccccc2n1)Nc1ccc2c(c1)OCCO2 was tested. Which inhibition did it give?
A: 0.244% (inactive)

Q: For CCCNC(=O)CCn1cc(-c2ccc(OC)cc2)nc1CCN, which inhibition is on record?
A: -0.23% (inactive)

Q: With CCOC(=O)C1(Cc2cccc(OC)c2)CCN(Cc2csc(C(C)=O)c2)CC1 as the compound, how does the inhibition read?
A: 33.4% (active)

Q: How did the inhibition turn out when COc1cc(SC)ccc1C(=O)Nc1cc(C)ccn1 was run?
A: -5.84% (inactive)

Q: O=C(Cc1nc2ccccc2[nH]c1=O)c1ccc(Cl)cc1 was tested. Which inhibition did it give?
A: 39% (active)
